High-throughput results deposited in PubChem BioAssay by National Center for Advancing Translational Sciences (NCATS).
The list is not random: actives were taken first. Their share in the collection is about 19%.
HT1080 IDH1KD tx = qHTS for induction of synthetic lethality in tumor cells producing 2HG: qHTS for the HT-1080-IDH1KD cell line; AID 686971, 2013; HT-1080 IDH1 knockdown viability, ATP luminescence, 48 h; 2% of 360,000 active; Potency, µM (highest dose often 46.1 µM), for inactives: top-dose activity, negative = toxicity, most hits filed as cytotoxic;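 further: potency means the concentration at half of the fitted maximal effect; 0% = DMSO wells and -100% = cell-free medium wells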
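After a 2 h attachment period, IDH1KD HT-1080 cells took pin-transferred compound for 48 h at 37 °C; ATP-based luminescence after 10 min room-temperature reagent incubation reported viability.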
IL1B secr inh = qHTS for Inhibitors of Inflammasome Signaling: IL-1-beta AlphaLISA Primary Screen; activity change, % at 57.5 µM; 4.7% of 360,000 active; THP-1 LPS/ATP IL-1B secretion, AlphaLISA, 16 h; hits give low values; AID 743279, 2014; in the data active means activity change below about -50%; inconclusive means mostly about -30% to -49%
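Secreted IL-1B measured by AlphaLISA bead assay after 16 h compound exposure of THP-1 cells; compounds (final up to 57.5 uM) added 1 h before LPS (250 ng/mL) and ATP (1.25 mM) stimulation; lower signal means less secretion.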
TDP1 cell noCPT = qHTS for Inhibitors of human tyrosyl-DNA phosphodiesterase 1 (TDP1): qHTS in cells in absence of CPT; 15% of 420,000 active; DT40 Tdp1-/- hTDP1 cells, no CPT, ATP luminescence, 48 h; Potency, µM (doses to about 46.2 µM), for the others: top-dose activity change, negative = growth inhibition, actives largely listed as inhibitors; further: potency means the concentration at half of the fitted maximal effect; nearly all actives have a fitted effect of over 55% in size
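Luminescent ATP content (CellTiter-Glo) served as the growth readout. Knockout chicken DT40 cells expressing human TDP1 were exposed to compounds without camptothecin for a minimum 48 hr at 37 °C.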
HT1080-NT tox = qHTS for induction of synthetic lethality in tumor cells producing 2HG: qHTS for the HT-1080-NT fibrosarcoma cell line; HT-1080-NT fibrosarcoma viability, CellTiter-Glo ATP luminescence, 48 h; Potency, µM (doses to about 46.1 µM), inactives show at the top dose activity, negative = less viability, hits mostly cytotoxic; 1.6% of 360,000 active; AID 686970, 2013;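 further: NT is the 2HG producing partner of a matched IDH1 knockdown line; potency means the concentration at half of the fitted maximal effect; 0% = DMSO-treated cells and -100% = media-only wells without cells; nearly all actives have a fitted effect of over 55% in size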
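HT-1080-NT fibrosarcoma cells (2HG-overproducing), 750 cells/well in RPMI with 5% FBS, dosed after 2 h and incubated 48 h at 37C. CellTiter-Glo luminescence normalized to DMSO and no-cell wells; concentration-response curves fitted and classed.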
uPA surface inh = qHTS for Inhibitors of Cell Surface uPA Generation. cell surface uPA generation assay, qHTS. Potency, µM (series often up to 38.3 µM), without a hit: top-dose activity change, negative = inhibition, usual class: inhibitors. 0.31% of 330,000 active. AID 540303, 2011; active means well fitted inhibition curve with a large enough effect; inconclusive means small, poorly fitted or top-dose-only effect; inactive means no such curve, though single readings can be large or run the other way; tested in mouse RAW 264.7 cells; further: potency means the concentration at half of the fitted maximal effect; nearly all actives have a fitted effect of over 55% in size
DT40 TDP1 CPT = qHTS for Inhibitors of human tyrosyl-DNA phosphodiesterase 1 (TDP1): qHTS in cells in presence of CPT; chicken DT40 Tdp1-/-;hTDP1 cells + 20 nM CPT, ATP luminescence, 48 h; Potency, µM (doses to about 46.2 µM), inactives show top-dose activity change, negative = growth inhibition, actives largely listed as inhibitors; 12% of 420,000 active; further: potency means the concentration at half of the fitted maximal effect; nearly all actives have a fitted effect of over 55% in size
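Chicken DT40 Tdp1-/- cells complemented with human TDP1, 400 cells/well, exposed to compounds plus 20 nM camptothecin for at least 48 h at 37 C; viability read as ATP content by CellTiter-Glo luminescence.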
Active calls of the source: *; ? = inconclusive; . = not tested or not shown; [ ] = another dose, or the depositor's remark. Unless noted, the call rests on the fitted dose curve; in most records, active means well fitted curve in the direction sought with a large enough effect; inconclusive means small, poorly fitted or top-dose-only effect, or another doubt; inactive means no such curve, though single readings can be large; an effect the other way counts as inactive or inconclusive. Unless noted, on the % scale 0 is the no-effect control and ±100 the full control effect.

SMILES	HT1080 IDH1KD tx	IL1B secr inh	TDP1 cell noCPT	HT1080-NT tox	uPA surface inh	DT40 TDP1 CPT
COc1ccc(-c2ccc(CN3C(C)C(=O)N(Cc4cn(CCC5OCCO5)nn4)CCS3(=O)=O)cc2)cc1OC (stereo not given)	8%	20	12µM*	13%	.	18µM*
COCCNC(=O)C1(C)CCN(C(=O)c2oc3ccccc3c2C)C1 (stereo not given)	19%	2	0%	14%	.	-17%
Cc1cc(C)n(Cc2ccc(NC(=O)c3ccc(COc4ccccc4Br)cc3)cc2)n1	?	-75*	29µM*	?	.	21µM*
CCOC(=O)C1=C(C)N=c2s/c(=C3\C(=O)Nc4ccccc43)c(=O)n2C1c1ccc2c(c1)OCO2 (stereo not given)	-3%	13	?	-4%	3%	?
COC(=O)c1ccc(C)c(NS(=O)(=O)c2ccc3c(c2)OCCO3)c1	0.71µM*	42	0.92µM*	0.5µM*	?	0.92µM*
O=S(=O)(c1ccc(F)cc1)N1CCC(n2c(C(F)(F)F)nc3cccnc32)CC1	.	.	-103%	.	.	12µM*
COc1cccc(CCNC(=O)c2ccc(Cn3c(SCc4ccccc4)nc4cccnc43)cc2)c1	.	.	21µM*	.	.	?
COCc1c(C(=O)N2CCCC(C)C2)cnn1-c1nccc(-c2cc(C)sc2C)n1 (stereo not given)	.	.	-27%	.	.	-7%
S=c1[nH]nc(C2CCCCC2)n1/N=C/C=C/c1ccccc1	-2%	-25	?	-8%	2%	26µM*
Fc1ccccc1-n1ncc2c1ncn1nc(Cc3ccccc3)nc21	.	.	-14%	.	.	5%
COc1ccccc1CNC(=O)C1CCCN(c2nc3ccccc3n3cccc23)C1 (stereo not given)	.	.	13µM*	.	.	?
CCOC(=O)c1[nH]c(C)c(CCC(=O)NCc2ccc(OC)cc2)c1C	.	.	-27%	.	.	-2%
CCOC(=O)C1CC(CN2C(=O)c3ccccc3C2=O)OC1=O (stereo not given)	-3%	-17	-34%	-1%	1%	0%
O=C(Nc1ccc2nc(-c3ccco3)[nH]c2c1)c1cccs1	-28%	-7	?	-19%	-10%	21µM*
C=C[C@]1(C)C=C2CC[C@H]3[C@@](C)(CCC[C@@]3(C)C(=O)O)[C@@H]2CC1	-8%	29	-11%	-7%	18%	-24%
OC(c1ccc(F)cc1)c1ncc(-c2ccc(Oc3ccccc3)cc2)[nH]1 (stereo not given)	?	-4	16µM*	?	.	?
OCCNc1ncnc2ccc(Br)cc12	-15%	23	6.5µM*	-10%	2%	?
Cc1cc(C(=O)N/N=C/c2ccc3c(c2)OCO3)c2ccccc2n1	4.1µM*	99	2.1µM*	?	?	2.3µM*
Cc1ccc(-c2csc3ncnc(SCC(=O)c4ccc5c(c4)OCCO5)c23)cc1	7%	-4	?	-1%	.	?
Cc1nn(-c2ccccc2)c(C)c1NC(=O)COc1ccc(C#N)cc1	3%	16	12µM*	8%	2%	?
COc1ccc(NC(=O)c2ccc(NC(=O)CN3CCN(c4ccccc4O)CC3)cc2)cc1	-19%	-19	18µM*	-14%	.	18µM*
Clc1ccc(OCCOCCNCc2ccccc2)cc1Cl	-24%	-26	18µM*	-28%	-19%	16µM*
O=c1[nH]c2ccc(NS(=O)(=O)c3ccc(F)cc3)cc2s1	.	.	?	.	.	0%
COc1ccc(-c2noc(CCC(=O)NCCc3ccccc3)n2)cc1	0%	19	?	2%	6%	-18%
O=C(O)c1ccc(NS(=O)(=O)c2ccc3c(c2)C2C=CCC2C(c2ccccc2F)N3)cc1 (stereo not given)	-15%	21	-6%	-23%	-3%	7%
SMILES	HT1080 IDH1KD tx	IL1B secr inh	TDP1 cell noCPT	HT1080-NT tox	uPA surface inh	DT40 TDP1 CPT
COC(=O)/C(=C(O)\C=C\c1ccccc1[N+](=O)[O-])c1nc2ccccc2[nH]1	-20%	?	15µM*	-15%	-6%	12µM*
CCOc1cc(NC2CS(=O)(=O)CC2O)c(OCC)cc1NC(=O)c1ccccc1 (stereo not given)	-5%	22	?	-12%	8%	?
C=CCn1c(COc2ccccc2)nnc1SC(C)C(=O)N/N=C/c1cc(Cl)ccc1O (stereo not given)	?	105	21µM*	?	-9%	?
Cc1cnc(CNc2cc(-c3ccccc3C(F)(F)F)ncn2)cn1	.	.	4%	.	.	4%
COc1cc(-c2nnc(SCC3(c4ccc(Br)cc4)OCCO3)o2)cc(OC)c1OC	-52%	?	?	-4%	-10%	16µM*
CC1CC(Nc2ccccc2)c2ccccc2N1C(=O)c1ccccc1F (stereo not given)	-7%	44	1µM*	2%	?	1.8µM*
Cc1cccc(CN2CCN(C(=O)c3cccc4ccccc34)CC2)c1	-17%	-25	?	0%	3%	16µM*
CCc1nc2ccc(C(=O)Nc3cccc(OCC(=O)N(C)C)c3)cn2c1N(C)C(=O)c1ccncc1	0%	11	0%	12%	.	12%
O=C(N/N=C/c1cccc(O)c1)c1csc2ccccc12	1%[9.24 µM]	-11	0.65µM*	-2%	-5%	?
O=C(Nc1c(C(=O)c2ccccc2)oc2ccccc12)c1cc(=O)c2ccccc2o1	.	.	1%	.	.	15%
COc1cc(NC(=O)c2cccc(Cl)c2Cl)ccc1NC(=O)c1cc2ccccc2o1	.	.	2.6µM*	.	.	5.2µM*
Nc1[nH]c(C(=O)c2ccccc2)c(-c2ccc(C(F)(F)F)cc2)c1C(=O)NCc1ccc(Cl)cc1Cl	1%	-7	?	-14%	.	?
O=c1ccn([C@@H]2O[C@H](COS(=O)(=O)O)[C@@H](O)[C@H]2O)c(=O)[nH]1	-3%	-2	4.1µM*	2%	-2%	5.2µM*
S=C(NCc1ccccc1)NCc1ccc(Cl)cc1	-24%	41	-18%	-2%	-1%	?
